From the supplement of paper PMC13380429
Values without a mark were called inactive.

Test system: Vero E6 infected with SARS-CoV-2
Test: inhibition of SARS-CoV-2 cytopathic effect; higher = more antiviral protection, active = above 15
Details: 48 h

SMILES	inhibition of SARS-CoV-2 cytopathic effect (1 nM) [%]	inhibition of SARS-CoV-2 cytopathic effect (8.33 nM) [%]	inhibition of SARS-CoV-2 cytopathic effect (100 nM) [%]	inhibition of SARS-CoV-2 cytopathic effect (833.33 nM) [%]	inhibition of SARS-CoV-2 cytopathic effect (10000 nM)
N[C@@H](C(=O)O)c1nn[nH]n1 (racemic) [tetrazol-5-yl-glycine-(RS)]	-2.49	-1.1	0.87	1.56	-1.13%
C[C@@H]1O[C@@H](O[C@@H]2[C@@H](O)[C@H](OCCc3ccc(O)c(O)c3)O[C@H](CO)[C@H]2OC(=O)/C=C/c2ccc(O)c(O)c2)[C@H](O)[C@H](O)[C@H]1O [verbascoside]	-0.06	-0.95	0.7	-1.19	-1.48%
CC12CCC(C(Br)C1=O)C2(C)C (stereo not given) [3-bromocamphor]	-1.02	0.99	-0.16	1.85	0.04%
Cc1ccc(NC(=O)c2cccc(C(C)(C)C#N)c2)cc1Nc1ccc2ncn(C)c(=O)c2c1	1.24	2.77	-0.67	-2.75	-1.17%
COc1ccc2nc3[nH]nc(C)c3c(NCCOCCO)c2c1	-3.38	-2.01	-3.28	-0.23	-2.9%
C=CC(=O)c1ccc2ccccc2c1 [JAK3-inhibitor-V]	-1.46	-1.7	-2.73	-2.88	1.9%
Cc1[nH]c2ccccc2c1CCNCc1ccc(/C=C/C(=O)NO)cc1 [panobinostat]	-1	-0.99	-7.01	-13.3	-14.4%
CN1CCN(c2ccc(C(=O)Nc3n[nH]c4ccc(Cc5cc(F)cc(F)c5)cc34)c(NC3CCOCC3)c2)CC1 [entrectinib]	4	2.95	-2.01	-2.36	-12.4%
C[C@@H]1CC[C@H]2[C@@H](C)C(=O)O[C@@H]3O[C@@]4(C)CC[C@@H]1[C@]32OO4 [artemisinin]	0.52	0.05	3.13	3.83	1.16%
O=C(O)/C=C(/CC(=O)O)C(=O)O [cis-aconitic-acid]	0.99	0.49	-3.45	-2.25	0.81%
CC(Cc1ccccc1)NCCC(c1ccccc1)c1ccccc1 (stereo not given) [prenylamine]	1.32	-1.92	-0.65	-1.29	23.1% (active)
CN(C)CCN1C(=O)c2cccc3cc(N)cc(c23)C1=O [amonafide]	4.04	2.14	1.57	3.27	-6.16%
CC(=O)N(CC(O)CO)c1c(I)c(C(=O)NCC(O)CO)c(I)c(C(=O)NCC(O)CO)c1I (stereo not given) [iohexol]	-1.99	-0.81	-1.68	-0.74	2.67%
COc1c2ccoc2cc2oc(=O)ccc12 [bergapten]	-0.67	-0.91	-2.71	3.76	14.6%
c1cnc(SCc2cccnc2)nc1 [tasuldine]	1.94	1.66	0.38	0.69	1.89%
CCOCc1cc(OC)c(-c2ccc(C[C@H](NC(=O)c3c(F)cccc3F)C(=O)O)cc2)c(OC)c1 [firategrast]	2.19	-0.43	0.01	-0.69	-2.41%
O[C@H]([C@H](O)[C@@H]1CO1)[C@H]1CO1 [dianhydrogalactitol]	-0.61	-1.52	-3.41	0.41	2.5%
CCC(C)(Oc1ccc(C2(c3ccc(OC(C)(CC)C(=O)O)cc3)CCCCC2)cc1)C(=O)O (stereo not given) [clinofibrate]	-0.17	-1.53	-1.92	-1.83	0.41%
